TDP1 inh: qHTS Assay for Inhibitors of Tyrosyl-DNA Phosphodiesterase (TDP1) | recombinant TDP1, AlphaScreen DNA substrate cleavage | 350,000 compounds, 0.28% hits | AID 485290, 2010 | Potency, µM (doses to about 130 µM), for the others: top-dose activity change, negative = inhibition, hits mostly inhibitors | Tyrosyl-DNA phosphodiesterase 1 (Homo sapiens), Q9NUW8; note: potency is the fitted concentration of half-maximal effect; nearly all actives have a fitted effect of over 40% in size
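Signal: AlphaScreen proximity between streptavidin donor and anti-FITC acceptor beads on intact substrate. Reaction: Tdp1 1 nM, substrate 15 nM final, 5 min RT after 15 min compound preincubation.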
DT40 TDP1 CPT: qHTS for Inhibitors of human tyrosyl-DNA phosphodiesterase 1 (TDP1): qHTS in cells in presence of CPT; Potency, µM (highest dose often 46.2 µM), for inactives: top-dose activity change, negative = growth inhibition, most hits filed as inhibitors; 420,000 compounds, 12% hits; chicken DT40 Tdp1-/-;hTDP1 cells + 20 nM CPT, ATP luminescence, 48 h; note: potency is the fitted concentration of half-maximal effect; nearly all actives have a fitted effect of over 55% in size
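Chicken DT40 Tdp1-/- cells stably complemented with human TDP1 were seeded at 400 cells/well in medium containing 20 nM camptothecin, exposed to pin-transferred compounds, and grown at 37 °C for at least 48 hr. Viability was read as ATP luminescence.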
CtBP-E1A inh: qHTS Assay for Inhibitors of the CtBP/E1A Interaction; activity change, % (concentration not given with the values); 340,000 compounds, 0.49% hits; AID 651724, 2012; AlphaScreen GST-E1A/His-CtBP binding, 1536-well; active compounds read low; in the data active = activity change below about -65%; inconclusive = mostly about -30% to -63%
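Homogeneous bead-based format: GST-tagged E1A captured on glutathione donor beads, His-tagged CtBP on nickel acceptor beads; compounds precede bead addition by 2 h at 37 °C.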
TDP1 cell noCPT: qHTS for Inhibitors of human tyrosyl-DNA phosphodiesterase 1 (TDP1): qHTS in cells in absence of CPT; 420,000 compounds, 15% hits; AID 686978, 2013; DT40 Tdp1-/- hTDP1 cells, no CPT, ATP luminescence, 48 h; Potency, µM (top dose mostly 46.2 µM), for inactives: at the highest dose activity change, negative = growth inhibition, usual class: inhibitors; note: potency is the fitted concentration of half-maximal effect; nearly all actives have a fitted effect of over 55% in size
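A cellular qHTS used chicken DT40 cells lacking endogenous Tdp1 but carrying stably transfected human TDP1. Compounds were applied without camptothecin, and cell growth kinetics were judged by ATP-dependent luminescence after ≥48 hr.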
Six1-Eya2 inh: qHTS Assay for Inhibitors of the Six1/Eya2 Interaction | 360,000 compounds, 0.56% hits | activity change, % (concentration not given with the values) | AID 651725, 2012 | AlphaScreen GST-Six1/His-Eya2 binding, biochemical; active compounds read low | Homeobox protein SIX1 (Homo sapiens) + Protein phosphatase EYA2 (Homo sapiens), …; in the data active = activity change below about -65%; inconclusive = mostly about -30% to -63%
Target sequence (O00167 whole entry, looked up): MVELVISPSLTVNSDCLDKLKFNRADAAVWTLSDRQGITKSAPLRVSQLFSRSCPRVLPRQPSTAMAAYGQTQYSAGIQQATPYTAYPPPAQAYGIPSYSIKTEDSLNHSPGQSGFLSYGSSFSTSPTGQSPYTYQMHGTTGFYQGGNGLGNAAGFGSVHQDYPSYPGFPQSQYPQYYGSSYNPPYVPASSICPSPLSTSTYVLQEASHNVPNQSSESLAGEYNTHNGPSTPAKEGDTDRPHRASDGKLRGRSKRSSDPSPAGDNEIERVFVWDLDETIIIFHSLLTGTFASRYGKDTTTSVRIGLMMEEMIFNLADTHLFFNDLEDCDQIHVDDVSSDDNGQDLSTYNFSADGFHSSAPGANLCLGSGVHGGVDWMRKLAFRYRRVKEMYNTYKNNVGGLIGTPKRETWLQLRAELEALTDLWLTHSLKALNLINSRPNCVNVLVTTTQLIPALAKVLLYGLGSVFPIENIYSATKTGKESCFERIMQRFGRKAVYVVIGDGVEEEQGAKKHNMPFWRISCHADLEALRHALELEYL
Target sequence (Q15475 whole entry, looked up): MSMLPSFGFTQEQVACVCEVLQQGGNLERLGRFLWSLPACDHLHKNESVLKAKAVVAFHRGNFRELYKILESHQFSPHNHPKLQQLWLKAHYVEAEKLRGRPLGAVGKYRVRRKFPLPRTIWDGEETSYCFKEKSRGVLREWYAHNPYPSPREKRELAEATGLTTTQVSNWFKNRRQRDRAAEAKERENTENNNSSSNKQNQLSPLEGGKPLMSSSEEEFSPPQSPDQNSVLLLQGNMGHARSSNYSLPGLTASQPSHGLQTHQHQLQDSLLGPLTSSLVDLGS
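AlphaScreen luminescence read after one hour at 37 °C in darkness. Pin-transferred compounds met GST-Six1 and His-Eya2 protein (5X stock 250 nM/500 nM) plus glutathione donor and Ni-chelate acceptor beads (5X, 50 ug/mL).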
IL1B secr inh: qHTS for Inhibitors of Inflammasome Signaling: IL-1-beta AlphaLISA Primary Screen. THP-1 LPS/ATP IL-1B secretion, AlphaLISA, 16 h; active compounds read low. activity change, % at 57.5 µM. 360,000 compounds, 4.7% hits; in the data active = activity change below about -50%; inconclusive = mostly about -30% to -49%
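Secreted IL-1B measured by AlphaLISA bead assay after 16 h compound exposure of THP-1 cells; compounds (final up to 57.5 uM) added 1 h before LPS (250 ng/mL) and ATP (1.25 mM) stimulation; lower signal means less secretion.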
Starred values were filed as active, the others as inactive; i = inactive; u = inconclusive; x = no result given; [ ] = remark or other dose. Compounds with a hit are over-represented: about 18% of the library has one in this group of screens. Unless noted, calls come from the whole dose curve; as a rule, active = well fitted curve in the direction sought with a large enough effect; inconclusive = small, poorly fitted or top-dose-only effect, or another doubt; inactive = no such curve, though single readings can be large; an effect the other way counts as inactive or inconclusive. % is set by controls: 0 for no effect and ±100 for the full control effect.

SMILES	TDP1 inh	DT40 TDP1 CPT	CtBP-E1A inh	TDP1 cell noCPT	Six1-Eya2 inh	IL1B secr inh
CC[C@]12c3[nH]c4cc(-c5ccco5)ccc4c3CCN1C(=O)[C@@H](CC(=O)NCCN1CCOCC1)C[C@@H]2C(=O)N1CCN(C(=O)c2ccco2)CC1	1%[56.1 µM]	-13%	2	-16%	-3	-1
CC1=C(c2ccc(C(C)C)cc2)S(=O)(=O)NC1=NCc1ccccc1Br	3%	u	x	13µM*	x	x
O=C(COC(=O)CCC(=O)c1ccc(Cl)cc1)NCc1ccc(F)cc1	0%	12%	0	6%	2	19
CCCn1c(-c2cccnc2Cl)nc2cc(Cl)c(Cl)cc21	5%	15µM*	1	u	-1	7
CCOc1ccc(CCNC(=O)C2CCN(C(=O)N3CC(CC)Oc4ccccc43)CC2)cc1 (configuration not stated)	6%	15µM*	x	15µM*	x	x
O=C(NC(=S)Nc1ccc(N2CCCCC2)c(Cl)c1)c1ccc2c(c1)OCCO2	8%	16µM*	-11	21µM*	-26	-7
CCCCn1nnnc1SCC(=O)Nc1ccc(N(C)C)cc1	2%	-1%	-6	-3%	-7	-3
COCCn1c(=NC(=O)CCS(=O)(=O)c2ccccc2)sc2cc(F)ccc21	5%	18µM*	2	21µM*	-1	-4
CCOc1ccc(C(=O)NCCS(=O)(=O)N2CCN(c3ccccc3F)CC2)cc1OCC	2%	-3%	x	u	x	x
Cc1cccc2nc(CSC(=N)N)c(Br)n12	0%	u	10	u	-8	-68*
CCCOC(=O)c1c(NC(=O)c2nc3ncccn3n2)sc(C(N)=O)c1C	1%	-25%	x	-26%	x	x
CCN(CC)S(=O)(=O)c1ccc(C(=O)NCC(=O)NCCCc2ccccc2)cc1	6%[0.0935 µM]	-18%	2	u	2	16
Cc1nn(-c2nc(-c3ccco3)cc(C(F)(F)F)n2)c(C)c1Cl	6%	15%	0	-4%	6	22
Cc1ccc(NC(=O)CSc2nc3ccccc3c3nc(CCc4c(C)n[nH]c4C)nn23)cc1F	79µM*	7.3µM*	1	6.5µM*	-6	-6
O=C(NCCC1=CCCCC1)C1CCN(C(=O)c2ccc(Br)cc2)CC1	0%	u	-10	u	5	0
CCCC(=O)Nc1ccc(C(=O)NNC(=O)c2cccc([N+](=O)[O-])c2)cc1	6%	-4%	x	-10%	0	-3
O=C(Cn1c2ccccc2c2nc3n(c(=O)c21)CCS3)Nc1ccccc1	-4%	21µM*	x	u	4	-9
Cc1cc(C)n(-c2nc(SCCN3CCOCC3)c3c4c(sc3n2)CCCC4)n1	x	-32%	-6	21µM*	-1	23
CCOC(=O)/C(C#N)=C\c1cn(C)c2ccccc12	1%	25%	-11	-11%	1	2
COc1ccccc1CNC(=O)CSc1ncc(C(=O)Nc2ccccc2)c(=O)n1C	-6%	16µM*	12	15µM*	-6	27
CCn1c(=S)sc2c(=O)n(CC(=O)NC(C)CCc3ccccc3)c(C)nc21 (configuration not stated)	3%	u	3	29µM*	5	9
CCCCC1=CC2=C(c3ccco3)C(=O)C(C)(OC(=O)c3ccc(OC)cc3)C(=O)C2=CN1CCc1c[nH]c2ccccc12 (configuration not stated)	6%[12.3 µM]	x	x	x	x	x
c1ccc(-c2cn3c(n2)-c2ccccc2C3)cc1	5%	u	-3	15µM*	-16	-7
CCCCCOC(=O)CC(C(=O)OCCCCC)N1CCCCC1 (configuration not stated)	-2%	u	24	u	34	24
CCc1ccc(S(=O)(=O)c2nnn3c2nc(N(CC)Cc2ccccc2)c2cc(Cl)ccc23)cc1	-4%	9.2µM*	x	16µM*	x	x
SMILES	TDP1 inh	DT40 TDP1 CPT	CtBP-E1A inh	TDP1 cell noCPT	Six1-Eya2 inh	IL1B secr inh
O=C(NCc1ccccc1Cl)c1cccc(OC2CCN(C(=O)C3CC3)CC2)c1	1%	16µM*	-2	u	-5	-2
CCc1ccccc1NC(=O)C1=CC(c2ccc3c(c2)OCO3)=NS(=O)(=O)N1C	-6%	u	x	-29%	x	x
Cc1ccc(-c2nc3ccccn3c2Nc2ccc3c(c2)OCO3)o1	9%	u	x	u	x	x
CC(C)(C)NC(=O)C(c1ccc(C(F)(F)F)cc1)n1c(=O)c(-c2ccco2)nc2ccccc21 (configuration not stated)	x	16µM*	13	18µM*	2	27
CCn1ncc(Cl)c1C(=O)NC(=S)Nc1ccccc1Br	4%	2%	-7	-22%	17	-85*
C#C[C@]1(O)CC[C@H]2[C@@H]3CCC4=C(CCC(=O)C4)[C@H]3CC[C@@]21C	3%	u	-12	7.2µM*	7	-5
O=C1O[C@H](CN2CCOCC2)CN1/N=C\c1ccc([N+](=O)[O-])o1	11%[21 µM]	x	x	x	x	x
Cc1ccc(S(=O)(=O)N2CCC(C(=O)Nc3nnc(COc4ccccc4)s3)CC2)cc1	6%	-23%	14	u	-23	-9
CNc1ccc(-c2ccccc2OC)cn1	x	8%	0	-5%	-1	-7
Cc1cc(C(=O)NCCCN2CCN(c3cc(Cl)ccc3C)CC2)n(-c2ccccc2)n1	4%	10µM*	-4	u	-11	-9
COc1ccccc1Cn1c(C)c(C(=O)NCc2ccc(C#N)cc2)sc1=O	x	u	-4	u	-6	-17
CCn1c(SCC(=O)NCC2CCCO2)nnc1-c1ccc(Cl)cc1 (configuration not stated)	-5%	6%	7	5%	-2	22
O=C(NC(c1ccc(-c2ccccc2)cc1)c1cnccn1)C1CCN(CCOc2ccc(F)cc2)CC1 (configuration not stated)	x	u	9	u	0	-54*

Compound activity as filed in PubChem.
